NPC1 prom act – NPC1 promoter activation. Huh7 NPC1 promoter luciferase reporter, 24 h. Potency, µM (titrated, usually from 9.22 µM), hits mostly activators. 320,000 tested, 2.4% active; also: nearly all actives have a fitted effect of over 60% in size
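Cells: Huh7 expressing luciferase under the NPC1 promoter, 1500/well. Seeded 2 h, compound added, incubated 24 h at 37 °C. Luciferase reagent, 10 min ambient, then luminescence.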
SMN2 splice up – enhancers of SMN2 splice variant expression | HEK293 SMN2-luciferase splicing reporter, luminescence, 30-36 h | Potency, µM (doses to about 46.1 µM), hits mostly activators | 210,000 tested, 2.8% active; also: nearly all actives have a fitted effect of over 55% in size
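HEK293 cells carry an SMN2 […]–luciferase reporter in which exon 7 inclusion puts luciferase in frame. Cells were plated 10-12 h before compound addition, then incubated 30-36 h at 37C. ONE-Glo luminescence was read; sodium butyrate at 4.5 mM final served as control.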
FLuc counter – counter-screen for miR-21 project: firefly luciferase inhibitors or activators | P08659 | purified FLuc, Km substrates, luminescence inhibition | Potency, µM (top dose mostly 57.5 µM), usual class: inhibitors | 360,000 tested, 6.9% active | AID 588342; also: nearly all actives have a fitted effect of over 55% in size
Target sequence (P08659 whole entry, looked up): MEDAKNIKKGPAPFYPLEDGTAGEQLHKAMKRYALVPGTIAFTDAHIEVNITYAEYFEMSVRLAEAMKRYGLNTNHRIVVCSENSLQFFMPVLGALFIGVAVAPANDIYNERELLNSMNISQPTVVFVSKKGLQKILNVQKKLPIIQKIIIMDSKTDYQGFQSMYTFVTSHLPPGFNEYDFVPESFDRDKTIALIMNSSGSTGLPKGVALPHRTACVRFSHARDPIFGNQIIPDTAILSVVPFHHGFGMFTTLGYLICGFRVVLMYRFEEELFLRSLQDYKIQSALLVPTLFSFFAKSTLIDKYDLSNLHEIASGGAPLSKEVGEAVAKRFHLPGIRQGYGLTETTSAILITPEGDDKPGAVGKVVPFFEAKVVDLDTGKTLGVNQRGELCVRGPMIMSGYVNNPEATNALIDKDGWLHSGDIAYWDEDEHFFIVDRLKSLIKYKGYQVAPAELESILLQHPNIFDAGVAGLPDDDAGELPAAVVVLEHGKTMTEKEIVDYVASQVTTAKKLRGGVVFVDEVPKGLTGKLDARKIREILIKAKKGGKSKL
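Biochemical qHTS of compounds, final roughly 60 µM downward over six points, against 10 nM purified firefly luciferase using Km concentrations of substrates (10 uM D-luciferin, 10 uM ATP) in Tris acetate pH 7.5 buffer; luminescence output.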
ELG1 DNA repair – ELG1-dependent DNA repair inhibition; HEK293T ELG1-luciferase reporter, luminescence, 16 h; DNA damage induced by 5-fluorouridine; AID 504467; 330,000 tested, 2.3% active; Potency, µM (doses to about 46.1 µM), hits mostly inhibitors; also: nearly all actives have a fitted effect of over 55% in size
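HEK293T cells expressing luciferase-tagged ELG1 (2,000/well) received 5-Fluorouridine plus compound or DMSO for 16 hr at 37 °C. Luciferase was read by ONE-Glo luminescence after 30 min at room temperature.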
ELG1 genotoxic – induces genotoxicity in HEK293T cells with luciferase-tagged ELG1 | HEK293T ELG1-luciferase reporter, luminescence, 16 h | Potency, µM (series often up to 46 µM), most hits filed as activators | 330,000 tested, 1.3% active | AID 504466; also: nearly all actives have a fitted effect of over 60% in size
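Cells (2,000/well) expressing the ELG1-luciferase fusion are dosed by pin tool and kept 16 hr at 37 °C, 5% CO2. Signal comes from ONE-Glo luciferase reagent after 30 min at room temperature.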
Rab9 promoter act – activates the Rab9 promoter | Huh7 Rab9 promoter-luciferase reporter, luminescence, 24 h | Potency, µM (top dose mostly 9.22 µM), actives largely listed as activators | 320,000 tested, 2.8% active | AID 485297; also: nearly all actives have a fitted effect of over 60% in size
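Measured in stably transfected Huh7 cells bearing a Rab9 promoter–luciferase construct: 24 h compound treatment at 37 °C, followed by luminescence detection.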
Numbers stand for hits; n = inactive; u = inconclusive; x = not tested or not shown; [ ] = another dose, or the depositor's remark. This is a sample that favours compounds with a hit; in the whole collection about 9.2% have one here. Calls follow the shape of the dose curve; as a rule, active = well fitted curve in the direction sought with a large enough effect; inconclusive = small, poorly fitted or top-dose-only effect, or another doubt; inactive = no such curve, though single readings can be large; an effect the other way counts as inactive or inconclusive.

SMILES | NPC1 prom act | SMN2 splice up | FLuc counter | ELG1 DNA repair | ELG1 genotoxic | Rab9 promoter act
CC1CN(S(=O)(=O)c2ccc(C(=O)Nc3nnc(-c4ccco4)o3)cc2)CC(C)O1 (stereo not given) | n | n | n | 18µM | n | n
Cc1ccc(NC(=O)Nc2nc3ccc(S(C)(=O)=O)cc3s2)cc1 | n | x | n | n | n | n
COc1ccc2nc(Nc3nc4cc5c(cc4s3)OCO5)sc2c1 | n | u | n | u | n | n
Cc1ccc2c(c1)nnn2C1CCN(S(=O)(=O)c2cccc(S(=O)(=O)N(C)C)c2)CC1 | n | n | n | 21µM | n | n
COc1cccc(CC(=O)Nc2ccc(-c3nc4ccccc4s3)cc2)c1 | x | x | 6.01µM | x | x | x
CCOC(=O)C(=O)Nc1ccc(Oc2ccccc2)cc1 | n | n | 15µM | n | n | n
C=CCNC(=O)/C(C#N)=C/c1c(N(Cc2ccccc2)Cc2ccccc2)nc2ccccn2c1=O | n | n | n | 13µM | n | n
Nc1c(C(=O)c2ccc(Br)cc2)oc2ccccc12 | n | u | n | u | n | n
CCC1(c2ccc(F)cc2)NC(=O)N(CC(=O)Nc2ccc(-c3nc4ccc(C)cc4s3)cc2)C1=O (stereo not given) | 2.8µM | 4µM | 3.4µM | u | u | 1.4µM
COc1ccc(NC(=O)CN2C(=O)NC(c3ccccc3)(c3ccccc3)C2=O)cc1 | n | x | 21µM | n | n | n
Cc1ccccc1NC(=O)NCCc1ccc(Cl)cc1 | n | n | n | n | n | n
COc1cccc(-c2ccc(-c3noc(-c4ccccc4Br)n3)c(OC)n2)c1 | x | n | u | x | x | x
Cc1[nH]c2ccc(C(=O)OC(C)C(=O)NCc3ccccc3)cc2c1C (stereo not given) | n | x | n | u | n | n
CCOCC(=O)Nc1nnc(C2CCCCC2)s1 | u | 13µM | u | u | u | u
Cc1ccc(C(=O)OCC(=O)c2c[nH]c3ccccc23)cc1S(=O)(=O)N1CCCCC1 | n | n | u | 26µM | n | n
CCO[C@H]1OC(C(N)=O)=C[C@@H](C)[C@@H]1CCCO | n | x | n | n | n | n
CN(C)N1C(N)=C(C#N)C(c2cccs2)C2=C1CC(C)(C)CC2=O (stereo not given) | n | n | n | n | n | n
O=c1oc2ccc(Cl)cc2cc1-c1nc(-c2cccs2)no1 | x | x | n | x | x | x
Cc1cccc(C)c1NC(=O)CSc1nc2ccccc2c2nc(CCc3c(C)n[nH]c3C)nn12 | x | x | n | x | x | x
COc1ccc(OC)c(/C=C/C(=O)c2ccc(Cl)cc2)c1 | n | n | 10.7µM | n | n | n
c1ccc(-c2nc(-c3cccnc3)n[nH]2)cc1 | n | u | u | u | n | n
Cc1ccc(-c2nc3ccccc3nc2NN)cc1 | n | x | 1.3µM | u | 8.2µM | u
COCCn1c(C)cc(C2=NNC(=Nc3ccc(Cl)cc3Cl)SC2)c1C | n | n | u | n | n | n
CCOc1ccc(C(=O)Nc2ncccc2Cl)cc1 | u | x | 15µM | u | u | u
C=C1CCN([C@H](C(=O)NCc2ccco2)C(C)C)S(=O)(=O)c2ccccc21 | n | x | n | n | n | n
SMILES | NPC1 prom act | SMN2 splice up | FLuc counter | ELG1 DNA repair | ELG1 genotoxic | Rab9 promoter act
Cc1ccc(-c2csc(Nc3ccccn3)n2)cc1 | 0.708µM | x | 0.601µM | u | 0.82µM | 1µM
Cn1nc(C(F)(F)F)c(C#N)c1N1CCN(c2ccccn2)CC1 | n | n | n | u | n | n
COc1cccc(-c2csc(NC(=O)Nc3ccccc3)n2)c1 | n | x | 13µM | u | n | n
COCC(=O)N1CCC(Oc2ccc(C(=O)NCc3cc(C(C)C)no3)cc2)CC1 | n | x | n | n | n | n
Cc1cccc(NC(=O)Cn2cc(C(=O)C3CCCCC3)c3ccccc32)c1C | x | n | n | x | x | x
COc1ccc(-c2csc(Nc3ccccc3)[n+]2CC(O)c2ccc([N+](=O)[O-])cc2)cc1 (stereo not given) | n | x | n | 21µM | n | n
Cc1ccc(CSc2nnc(-c3cccnc3)o2)cc1 | n | n | n | u | u | n
CC(=O)c1cc2c(cc1NS(=O)(=O)c1ccccc1F)OCO2 | n | n | n | n | n | n
Cc1ccc(-c2nc3cc(Cl)ccc3o2)cc1 | n | u | 0.34µM | u | u | n
CCCC(=O)Nc1nc(C(=O)OCC)cs1 | n | n | n | n | n | n
CC(C)c1nc(SCC(=O)c2c[nH]c3ccccc23)n[nH]1 | n | x | n | n | n | n
CCOC(=O)c1csc(NC(=O)c2cc(OC)c(OC)c(OC)c2)n1 | n | n | n | 5.8µM | n | n
Cc1ccccc1C(=O)NC(=S)NCCc1ccccc1 | n | n | n | n | n | n
CCCc1nn2c(=O)cc(COC(=O)CNC(=O)COc3ccc(C)cc3)nc2s1 | x | x | n | x | x | x
CC1=NN(c2ccc(Br)cc2)C(=O)/C1=C/c1cccs1 | n | n | 7.57µM | u | n | n
CCOc1ccc2ncc(S(=O)(=O)c3ccccc3)c(N3CCN(c4ccc(OC)cc4)CC3)c2c1 | n | n | n | 18.4µM | n | n
CCCn1c(=O)c(C(=O)Nc2ncccc2C)c(O)c2ccccc21 | n | n | n | n | n | n
Cc1ccc(S(=O)(=O)c2nc(S(C)(=O)=O)sc2N2CCC3(CC2)OCCO3)cc1 | n | x | n | n | n | n
CC(=O)Nc1ccc(NC(=O)C/C(C)=N/NC(=O)c2cccc3ccccc23)cc1 | n | x | 15.1µM | n | n | n
Cc1ccc(NC(=O)c2ccc3c(=O)n4c(nc3c2)CCC4)cc1S(=O)(=O)N(C)C | n | x | u | n | n | n
CN(Cc1ccccc1)C(=O)c1ccco1 | n | x | n | n | n | n
COCCCn1c(-c2ccc(S(=O)(=O)N3CCOCC3)cc2)csc1=Nc1ccccc1 | n | n | n | 6.5µM | n | n
Cc1ccc(C)c(N2CCN(CCN3CCCCC3)CC2)c1 | n | x | n | n | n | n
COc1cccc(C(=O)/C=C/Nc2cc(C)ccc2O)c1 | n | x | 2.7µM | u | u | n
O=C(CSc1cc(Cl)ccc1Cl)Nc1ccc(N2CCOCC2)cc1 | n | x | n | n | n | n
N#Cc1cn(-c2ccccc2)nc1-c1cc2ccccc2oc1=O | n | x | n | u | u | n
N#Cc1ccsc1NC(=O)c1cccc([N+](=O)[O-])c1 | n | n | n | 5.8µM | n | n
Cc1ccccc1Nc1c(-c2ccc(N3CCOCC3)cc2)nc2cnccn12 | u | x | 1.51µM | u | u | u
